Bioassay records as filed in PubChem BioAssay.
STAT3 blocker: inhibitors of IL-6 induced STAT3 signaling; U3A cells, IL-6 STAT3-luciferase reporter, luminescence; host cell line lacks STAT1; inhibition, % at 5.5 µM; 0.89% of 190,000 active; AID 862;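 active means inhibition above the mean inhibition across all screened compounds plus 3 SD, cut at about 44% in these data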
C8 TRAIL sens: sensitizes caspase-8 expressing cells to TRAIL; NB7+C8 cells + TRAIL, ATPlite viability luminescence; inhibition (viability loss, TRAIL sensitization), % at 10 µM; 1% of 360,000 active;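 active means compounds causing at least 50% loss of cell viability in the single-dose screen, relative to plate controls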
HSP90 refold inh: blocks HSP90-mediated luciferase refolding in reticulocyte lysate | Rabbit reticulocyte lysate, luciferase refolding luminescence, 3 h | inhibition, % at 5.6 µM | 0.91% of 290,000 active | AID 1789;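 active means inhibition above the screen-wide mean plus 3 SD, computed separately per campaign, cut at about 16% in these data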;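 further: inhibitors lower the luminescence because luciferase stays unfolded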
HSF1 inhib: HSF1 inhibition. 0.77% of 300,000 active. NIH3T3-HGL HSE-luciferase, MG132-induced, luminescence 8 h; hits give low values. activity change, negative = inhibition, % at 7.5 µM (by protocol). AID 2098;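 active means more than half of replicate wells show activity change below -50%, luminescence cut by over half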;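 further: luciferase reports HSF-1 transcriptional activity via heat shock element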
PPC-1+TRAIL kill: compounds killing PPC-1 cancer cells with TRAIL present (potentiator screen, no TRAIL-free arm) | PPC-1 cells + TRAIL, ATPLite viability luminescence | cell killing (% activity), % at 4 µM or 5 µM | 0.41% of 220,000 active | AID 1443;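 active means cell killing above 50% in the first pass at 4 µM, then a duplicate retest at 5 µM averaging 50% or more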
STAT1 blocker: inhibitors of IFN-gamma induced STAT1 signaling | AID 920 | inhibition, % at 5.5 µM | 0.35% of 200,000 active | NIH 3T3 STAT1-luciferase reporter, luminescence;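 active means inhibition above a set limit, the mean inhibition across all tested compounds plus 3 SD, cut at about 34% in these data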
HSP90 confirm: HSP90 inhibition, confirmation assay. shares compounds with HSP90 refold inh. rabbit reticulocyte lysate, luciferase refolding luminescence, 3 h. inhibition, % at 5.9 µM. 64% of 2,300 active. AID 1846; in the data active means inhibition above about 18%
luciferase ctr: firefly luciferase inhibition, HSP90 counter-screen. shares compounds with HSP90 refold inh. purified native firefly luciferase, luminescence. inhibition, % at 5.9 µM. 48% of 2,300 active;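 active means inhibition above the mean inhibition of all tested sample wells plus 3 SD, cut at about 10% in these data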
Target sequence (P08659 whole entry, looked up): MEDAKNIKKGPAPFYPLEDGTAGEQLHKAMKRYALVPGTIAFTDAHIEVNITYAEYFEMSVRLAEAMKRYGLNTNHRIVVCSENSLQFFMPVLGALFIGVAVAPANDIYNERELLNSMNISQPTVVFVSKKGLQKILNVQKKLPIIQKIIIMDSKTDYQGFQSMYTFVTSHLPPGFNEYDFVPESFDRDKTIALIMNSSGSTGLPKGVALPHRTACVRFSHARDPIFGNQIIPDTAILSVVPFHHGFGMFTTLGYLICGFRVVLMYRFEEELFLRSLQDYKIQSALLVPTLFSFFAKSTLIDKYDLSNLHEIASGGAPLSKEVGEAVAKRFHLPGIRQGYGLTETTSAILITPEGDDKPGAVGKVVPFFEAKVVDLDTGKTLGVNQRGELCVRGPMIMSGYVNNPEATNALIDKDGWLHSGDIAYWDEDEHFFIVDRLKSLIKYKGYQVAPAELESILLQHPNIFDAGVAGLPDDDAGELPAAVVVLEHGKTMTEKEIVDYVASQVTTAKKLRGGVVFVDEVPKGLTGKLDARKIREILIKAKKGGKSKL
Each line names hits and unclear results; the compound was inactive in the other large screens (follow-up assays come after a bar, where shown); ! = not confirmed by another sample. Shown are actives, neighbours in structure and some others; about 2.4% of the full set was active somewhere.

COC(=O)c1ccc(CNC(=O)CN2C(=O)NC(Cc3ccccc3)(c3ccccc3)C2=O)cc1 (stereo not given)	none (no result: STAT3 blocker, HSP90 refold inh, HSF1 inhib, PPC-1+TRAIL kill, STAT1 blocker)
Clc1cccc(CSc2nc3ccncc3[nH]2)c1	none
O=C(NCc1ccccc1)C(c1ccc(-c2ccccc2)cc1)N1CCN(c2ccccc2F)CC1 (stereo not given)	none (no result: STAT3 blocker, HSP90 refold inh, HSF1 inhib, PPC-1+TRAIL kill, STAT1 blocker)
CC(=O)Nc1cc(-c2ccccc2)ccc1O	none
Cc1ccc(S(=O)(=O)/N=C2/C=C(Sc3ncn[nH]3)C(=O)c3ccccc32)cc1	HSP90 refold inh 89.3 (no result: HSF1 inhib) | HSP90 confirm 37.8 | luciferase ctr 44.9
Nc1cc(-c2ccccc2)ccc1O	HSP90 refold inh 23.7! | HSP90 confirm 80.1 | luciferase ctr inactive
CC(C)c1nnc(NC(=O)CS(=O)(=O)Cc2ccccc2)s1	none
S=C(Nc1cccnc1)Nc1ccccc1Br	HSP90 refold inh 25.5 | HSP90 confirm inactive | luciferase ctr inactive
CC1(C(=O)NS(=O)(=O)c2ccccc2Cl)CCN1C(=O)C/C=C/c1ccccc1 (stereo not given)	none (no result: STAT3 blocker, HSP90 refold inh, HSF1 inhib, PPC-1+TRAIL kill, STAT1 blocker)
CCOc1ccc(OCc2ccc(C(=O)O)o2)cc1	HSP90 refold inh 89.7 | HSP90 confirm 92.1 | luciferase ctr 60.1
Nc1ccc(Cc2ccc(N)c(O)c2)cc1O	HSP90 refold inh 24.5 (no result: HSF1 inhib) | HSP90 confirm inactive | luciferase ctr inactive
COc1ccc(/C=N/Nc2nc3ccccc3[nH]2)c(OC)c1OC	HSP90 refold inh 27 (no result: STAT3 blocker, STAT1 blocker) | HSP90 confirm 54 | luciferase ctr 62
CCSc1nnc(NC(=O)C(NC(=O)c2ccc(Cl)cc2)C(C)C)s1 (stereo not given)	none
Cc1cccc(C2c3[nH]c4ccccc4c3CCN2Cc2ccc(C)s2)n1 (stereo not given)	none
COC1=CC(=O)OC(c2ccc(C#N)cc2)C1 (stereo not given)	none (no result: STAT3 blocker, HSP90 refold inh, HSF1 inhib, PPC-1+TRAIL kill, STAT1 blocker)
C#CCOCCOCCOCCNc1nc(N2CCN(C(=O)[C@H](CCCCN)n3cc([C@@H](N)C(C)CC)nn3)CC2)nc(N2CCN(C(=O)[C@H](Cc3cc4ccccc4[nH]3)n3cc([C@@H](N)CC(C)C)nn3)CC2)n1 (stereo not given in full)	HSP90 refold inh 21 (no result: STAT3 blocker) | HSP90 confirm inactive | luciferase ctr inactive
CCOC(=O)C1CCCN(C(=O)c2ccc3nc(-c4cccc(OC)c4)oc3c2)C1 (stereo not given)	HSP90 refold inh 21 (no result: STAT3 blocker, PPC-1+TRAIL kill, STAT1 blocker) | HSP90 confirm 36 | luciferase ctr 25
Cc1ccc([C@H]2C[C@H](O)[C@@H](n3cc(C4CC4)nn3)CN2Cc2cccs2)cc1	none (no result: STAT3 blocker, HSP90 refold inh, HSF1 inhib, PPC-1+TRAIL kill, STAT1 blocker)
CCC(=O)C1CCCN(C(=O)c2ccc3nc(-c4cccc(OC)c4)oc3c2)C1 (stereo not given)	HSP90 refold inh 25, HSF1 inhib inconclusive (no result: STAT3 blocker, PPC-1+TRAIL kill, STAT1 blocker) | HSP90 confirm 32 | luciferase ctr 15
CC(C)Oc1ccc(C(=O)Nc2nc3ccccc3[nH]2)cc1	C8 TRAIL sens 92, HSP90 refold inh 83 (no result: STAT3 blocker, PPC-1+TRAIL kill, STAT1 blocker) | HSP90 confirm 90 | luciferase ctr 85
O=C(Nc1ccc(S(=O)(=O)NCCc2ccccc2)cc1)c1ccco1	HSP90 refold inh 26 | HSP90 confirm inactive | luciferase ctr inactive
CCOc1ccc(CN2CCN(Cc3cc4ccccc4o3)CC2CCO)cc1 (stereo not given)	HSP90 refold inh 61 (no result: STAT3 blocker, PPC-1+TRAIL kill, STAT1 blocker) | HSP90 confirm inactive | luciferase ctr inactive
COc1ccc(C(=O)Nc2ccccc2C(=O)NC2CC2)c(OC)c1OC	none (no result: STAT3 blocker, HSP90 refold inh, HSF1 inhib, PPC-1+TRAIL kill, STAT1 blocker)
CN(CCCn1ccc(N)nc1=O)Cc1ccco1	none (no result: STAT3 blocker, HSP90 refold inh, HSF1 inhib, PPC-1+TRAIL kill, STAT1 blocker)
O=C(CSc1nnc(NC(=O)c2cccc(F)c2)s1)NCc1ccco1	none (no result: STAT3 blocker, PPC-1+TRAIL kill, STAT1 blocker)
Cc1ccc(-c2nn3c(C)nnc3s2)cc1NC(=O)c1ccc(-c2cccc(Cl)c2)o1	none
N#CCCCc1cn(-c2nc3ccccc3s2)nn1	none (no result: STAT3 blocker, HSP90 refold inh, HSF1 inhib, PPC-1+TRAIL kill, STAT1 blocker)
Cc1ccc(S(=O)(=O)Nc2ccc(O)c(Sc3ncn[nH]3)c2)cc1	none
O=C(CSc1nnc(-c2c[nH]c3ccccc23)o1)N1CCCCC1	none
O=C(O)c1ccc(COc2ccc3ccccc3c2)o1	HSP90 refold inh 67.4 (no result: STAT3 blocker, HSF1 inhib, STAT1 blocker) | HSP90 confirm 74.8 | luciferase ctr 30.4
CCOC(=O)C1=C[C@@H](c2ccccc2)N(S(=O)(=O)c2ccc(C)cc2)[C@H]1c1ccc(OC)cc1	none (no result: STAT3 blocker, HSP90 refold inh, HSF1 inhib, PPC-1+TRAIL kill, STAT1 blocker)
S=c1[nH]nc(-c2ccc(Cl)cc2)n1Cc1ccccc1	HSP90 refold inh 46 | HSP90 confirm inactive | luciferase ctr inactive
NC(=S)n1[nH]c(-c2ccc([N+](=O)[O-])cc2)c(N=Nc2ccccc2[N+](=O)[O-])c1=O	none (no result: HSF1 inhib)
